Measured values from PubChem BioAssay (NCATS).
Records with an inconclusive call do not appear. Active and inactive are the calls of the source. Calls come from the whole dose curve; as a rule, active = well fitted cell-killing curve with a large enough effect; inconclusive = small, poorly fitted or top-dose-only effect, or effect the other way; inactive = no such curve, though single readings can be large or run the other way. Starred links: 1 amine or outer side, 2 acyl side, 3 side chain; linkers in the order of their positions; H or OH if unused. Positions of bridges follow the written chain, without caps; N, C: chain ends. Non-standard residues stand in square brackets, D forms with d. Residues, ends and D or L forms follow the SMILES beside them. Chains are numbered I, II in the order given. Actinocin(9to1) = Cc1c2oc3c(C)ccc(C(=O)[*:1])c3nc-2c(C(=O)[*:2])c(N)c1=O; NMeV = CN[CH](C(=O)O)C(C)C; Sar = CNCC(=O)O

Experiments:
[1] = Quantitative High-Throughput drug screen in 47 multiple myeloma cell lines against the NCATS MIPE library collection: MM1R_ATCC cell viability assay (AID 1918981); note: nearly all actives have a fitted effect of over 35% in size
Summary of the method: (§1)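 Cells were exposed to library compounds for 48 hours, after which ATP was measured by CellTiter-Glo. Signal was taken as median relative luminescence units.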

[2] = Quantitative High-Throughput drug screen in 47 multiple myeloma cell lines against the NCATS MIPE library collection: LP1_DSMZ cell viability assay (AID 1918982); note: nearly all actives have a fitted effect of over 35% in size
Summary of the method: as §1

[3] = Quantitative High-Throughput drug screen in 47 multiple myeloma cell lines against the NCATS MIPE library collection: KMS28PE_JCRB cell viability assay (AID 1918983); note: nearly all actives have a fitted effect of over 35% in size
Summary of the method: as §1

[4] = Quantitative High-Throughput drug screen in 47 multiple myeloma cell lines against the NCATS MIPE library collection: L363_DSMZ cell viability assay (AID 1918984); note: nearly all actives have a fitted effect of over 40% in size
Summary of the method: as §1

[5] = Quantitative High-Throughput drug screen in 47 multiple myeloma cell lines against the NCATS MIPE library collection: KMS34_JCRB cell viability assay (AID 1918985); note: nearly all actives have a fitted effect of over 40% in size
Summary of the method: as §1

[6] = Quantitative High-Throughput drug screen in 47 multiple myeloma cell lines against the NCATS MIPE library collection: OCIMY7_PLB cell viability assay (AID 1918987); details: OCI-MY7 myeloma viability, CellTiter-Glo ATP, 48 h; viability (% of DMSO): at 45.8 µM (top of the series); note: nearly all actives have a fitted effect of over 65% in size
Summary of the method: as §1

[7] = Quantitative High-Throughput drug screen in 47 multiple myeloma cell lines against the NCATS MIPE library collection: OCIMY5_PLB cell viability assay (AID 1918988); note: nearly all actives have a fitted effect of over 65% in size
Summary of the method: as §1

[8] = Quantitative High-Throughput drug screen in 47 multiple myeloma cell lines against the NCATS MIPE library collection: OPM1_PLB cell viability assay (AID 1918989); note: nearly all actives have a fitted effect of over 40% in size
Summary of the method: as §1

[9] = Quantitative High-Throughput drug screen in 47 multiple myeloma cell lines against the NCATS MIPE library collection: U266_ATCC cell viability assay (AID 1919864); note: nearly all actives have a fitted effect of over 35% in size
Summary of the method: as §1

[10] = Quantitative High-Throughput drug screen in 47 multiple myeloma cell lines against the NCATS MIPE library collection: XG6_PLB cell viability assay (AID 1919865); note: nearly all actives have a fitted effect of over 40% in size
Summary of the method: as §1

[11] = Quantitative High-Throughput drug screen in 47 multiple myeloma cell lines against the NCATS MIPE library collection: XG1_PLB cell viability assay (AID 1919866); note: nearly all actives have a fitted effect of over 35% in size
Summary of the method: as §1

[12] = Quantitative High-Throughput drug screen in 47 multiple myeloma cell lines against the NCATS MIPE library collection: VP6_DJ cell viability assay (AID 1919867); note: nearly all actives have a fitted effect of over 40% in size
Summary of the method: as §1

[13] = Quantitative High-Throughput drug screen in 47 multiple myeloma cell lines against the NCATS MIPE library collection: PE2_PLB cell viability assay (AID 1919869); note: nearly all actives have a fitted effect of over 35% in size
Summary of the method: as §1

[14] = Quantitative High-Throughput drug screen in 47 multiple myeloma cell lines against the NCATS MIPE library collection: PCM6_Riken cell viability assay (AID 1919870); note: nearly all actives have a fitted effect of over 30% in size
Summary of the method: as §1

[15] = Quantitative High-Throughput drug screen in 47 multiple myeloma cell lines against the NCATS MIPE library collection: KMS11_JCRBsus cell viability assay (AID 1919873); note: nearly all actives have a fitted effect of over 50% in size
Summary of the method: as §1

[16] = Quantitative High-Throughput drug screen in 47 multiple myeloma cell lines against the NCATS MIPE library collection: KMS28BM_JCRB cell viability assay (AID 1919874); note: nearly all actives have a fitted effect of over 35% in size
Summary of the method: as §1

[17] = Quantitative High-Throughput drug screen in 47 multiple myeloma cell lines against the NCATS MIPE library collection: UTMC2_PLB cell viability assay (AID 1919868); details: CellTiter-Glo ATP luminescence, 48 h; viability (% of DMSO control): at 45.8 µM (top of the series); note: nearly all actives have a fitted effect of over 55% in size
Summary of the method: as §1

[18] = Quantitative High-Throughput drug screen in 47 multiple myeloma cell lines against the NCATS MIPE library collection: RPMI8226_ATCC cell viability assay (AID 1919871); note: nearly all actives have a fitted effect of over 30% in size
Summary of the method: as §1

[19] = Quantitative High-Throughput drug screen in 47 multiple myeloma cell lines against the NCATS MIPE library collection: OPM2_DSMZ cell viability assay (AID 1919872); note: nearly all actives have a fitted effect of over 30% in size
Summary of the method: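 Myeloma cells (500 per well) were exposed to MIPE 4.0 compounds by pin transfer and incubated 48 hours at 37C, 5% CO2. Viability was read as ATP by CellTiter-Glo luminescence, normalised to DMSO (100%) and media-only (0%) wells.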

[20] = Quantitative High-Throughput drug screen in 47 multiple myeloma cell lines against the NCATS MIPE library collection: SKMM1_PLB cell viability assay (AID 1919863); details: SKMM1 myeloma viability, CellTiter-Glo ATP, 48 h; viability: active compounds read low; note: nearly all actives have a fitted effect of over 35% in size
Summary of the method: as §1
Potency is the fitted concentration of half-maximal effect.

CC(C)c1cnn2c(NCc3ccccc3)cc(NCCCCCCN)nc12
active: Potency [1] 20900 nM | Potency [2] 18700 nM | Potency [3] 14800 nM | Potency [4] 14800 nM | Potency [5] 18700 nM | Potency [6] 11800 nM | Potency [7] 6620 nM | Potency [8] 18700 nM | Potency [9] 2640 nM | Potency [10] 332 nM | Potency [11] 935 nM | Potency [12] 11800 nM | Potency [13] 26400 nM | Potency [14] 13200 nM | Potency [15] 26400 nM | Potency [16] 20900 nM

C[C@H]1COc2c(N3CCN(C)CC3)c(F)cc3c(=O)c(C(=O)O)cn1c23
inactive: Potency [1] | Potency [2] | Potency [3] | Potency [4] | Potency [5] | Potency [6] | Potency [7] | Potency [9] | Potency [10] | Potency [11] | Potency [17] | Potency [13] | Potency [14] | Potency [18] | Potency [19] | Potency [15]

CC(=O)[C@]1(O)Cc2c(O)c3c(c(O)c2[C@@H](O[C@H]2C[C@H](N)[C@@H](O)[C@H](C)O2)C1)C(=O)c1ccccc1C3=O
active: Potency [1] 52.6 nM | Potency [2] 1320 nM | Potency [3] 187 nM | Potency [4] 1320 nM | Potency [5] 235 nM | Potency [6] 166 nM | Potency [8] 418 nM | Potency [20] 187 nM | Potency [9] 264 nM | Potency [10] 235 nM | Potency [12] 418 nM | Potency [17] 37.2 nM | Potency [13] 132 nM | Potency [14] 187 nM | Potency [18] 418 nM | Potency [15] 264 nM | Potency [16] 148 nM

CCC[C@H]1C[C@H](C(=O)N[C@@H]([C@@H]2O[C@@H](SC)[C@@H](O)[C@@H](O)[C@@H]2O)[C@H](C)Cl)N(C)C1
inactive: Potency [1] | Potency [2] | Potency [3] | Potency [4] | Potency [5] | Potency [6] | Potency [8] | Potency [10] | Potency [11] | Potency [12] | Potency [13] | Potency [14] | Potency [18] | Potency [19] | Potency [15]

C[C@@H]1CC[C@@]2(OC1)OC1CC3C4CC=C5CC(O)CCC5(C)C4CCC3(C)C1[C@@H]2C (some centres not stated)
inactive: Potency [1] | Potency [2] | Potency [3] | Potency [4] | Potency [5] | Potency [6] | Potency [8] | viability [20] 155% | Potency [13] | Potency [14] | Potency [18] | Potency [19] | Potency [15] | Potency [16]

Cc1c2oc3c(C)ccc(C(=O)NC4C(=O)NC(C(C)C)C(=O)N5CCCC5C(=O)N(C)CC(=O)N(C)C(C(C)C)C(=O)OC4C)c3nc-2c(C(=O)NC2C(=O)NC(C(C)C)C(=O)N3CCCC3C(=O)N(C)CC(=O)N(C)C(C(C)C)C(=O)OC2C)c(N)c1=O (configuration not stated) (I: TVP[Sar][NMeV] / II: TVP[Sar][NMeV]; ester I:1-I:C, II:1-II:C; linker I:N-II:N via Actinocin(9to1); configuration not given here)
inactive: Potency [1] | Potency [2] | Potency [3] | Potency [4] | Potency [6] | Potency [7] | Potency [8] | viability [20] -11% | Potency [9] | Potency [10] | Potency [12] | Potency [17] | Potency [13] | Potency [14] | Potency [15] | Potency [16]

COC(=O)[C@H](CCCN=C(N)N)NS(=O)(=O)c1ccc(C)cc1
active: Potency [10] 11800 nM
inactive: Potency [1] | Potency [2] | Potency [3] | Potency [4] | Potency [5] | Potency [7] | viability [20] 122% | Potency [13] | Potency [14] | Potency [15] | Potency [16]

CC(C)(C)[N+]([O-])=Cc1ccc(S(=O)(=O)O)cc1S(=O)(=O)O
inactive: Potency [1] | Potency [2] | Potency [3] | Potency [4] | Potency [7] | Potency [8] | viability [20] 115% | Potency [10] | Potency [11] | Potency [12] | Potency [13] | Potency [18] | Potency [19] | Potency [15]

Cc1cnc(Nc2ccc(CN3CCOCC3)cc2)nc1Nc1cccc(S(=O)(=O)NC(C)(C)C)c1
active: Potency [1] 4690 nM | Potency [2] 5900 nM | Potency [3] 9350 nM | Potency [5] 2350 nM | Potency [6] 526 nM | Potency [7] 1870 nM | Potency [8] 935 nM | Potency [20] 5260 nM | Potency [9] 7430 nM | Potency [10] 1180 nM | Potency [11] 935 nM | Potency [12] 1320 nM | Potency [17] 743 nM | Potency [13] 1660 nM | Potency [14] 5260 nM | Potency [18] 4180 nM | Potency [19] 4690 nM | Potency [15] 1180 nM | Potency [16] 4690 nM

Cc1cc(C(=O)NOCCO)c(Nc2ccc(I)cc2F)n(C)c1=O
inactive: Potency [1] | Potency [2] | Potency [3] | Potency [4] | viability [20] 90.9% | Potency [14] | Potency [15] | Potency [16]
